# Results: the supplement of paper PMC10498489
# Screen size: about 2,300 compounds; about 330 (14%) showed activity.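 Rule for the calls: active = median modified Z-score above 1.96; inactive = 1.96 or below.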 These entries were drawn from the full list.
# Tested on: HepG2 Srxn1-GFP reporter cells (+30 nM CDDO-Me)
# Assay: Srxn1-GFP intensity median modified Z-score relative to plate median; higher = stronger NRF2 / oxidative stress reporter activation, active = hit call of the paper
# Details: 10 µM; exposure time: 24h
# In short: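 HepG2 Srxn1-GFP BAC reporter cells (20,000 per well, 96-well plates) were co-exposed to an NRF2 activator at 30 nM and compound at 10 μM (≤0.1% DMSO) for 24 h in three replicate plates. After formaldehyde fixation and Hoechst staining, confocal images were analysed per cell for cytoplasmic GFP, excluding images with under 100 cells. The value is the median over replicates of the per-plate modified Z-score of GFP intensity. Scaling used 1.4826 × median absolute deviation.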
row,Compound,Srxn1-GFP intensity median modified Z-score
1,C#CC(C)(O)CC (configuration not stated) [euspeclibcmpd1276],1.99 (active)
2,CCC(C)(C)O [euspeclibcmpd964],-0.585 (inactive)
3,CC1C(=O)O[C@@H]2CCN3CC=C(COC(=O)[C@](C)(O)[C@]1(C)O)[C@H]23 (some centres not stated) [euspeclibcmpd1632],-0.339 (inactive)
4,N=c1[nH]c(=N)[nH]c(=NC2CC2)[nH]1 [euspeclibcmpd1229],-0.282 (inactive)
5,CNC(=O)Oc1ccccc1OC(C)C [euspeclibcmpd1026],-0.0719 (inactive)
6,c1ccc2c(c1)oc1ccccc12,0.352 (inactive)
7,c1ccc2c(c1)sc1ccccc12 [euspeclibcmpd88],3.54 (active)
8,C#CC1(O)CCC2C3CC=C4CC(=O)CCC4(C)C3CCC21C (configuration not stated) [euspeclibcmpd545],-0.576 (inactive)
9,CN1C2C[C@H](OC(=O)C(CO)c3ccccc3)C[C@@H]1[C@@H](O)C2 (some centres not stated) [euspeclibcmpd1244],-0.443 (inactive)
10,CC(C)CC(N(C)C)C1(c2ccc(Cl)cc2)CCC1 (configuration not stated) [euspeclibcmpd2026],-0.299 (inactive)
11,O=c1cccc2n1C[C@H]1CNCC2C1 [euspeclibcmpd1159],0.6 (inactive)
12,C[N+]1(C)C2CC(OC(=O)C(CO)c3ccccc3)CC1C1OC12 (configuration not stated) [euspeclibcmpd193],-0.176 (inactive)
13,O=C(O)C1CCN1 (configuration not stated),1.24 (inactive)
14,C[N+](C)(C)CCCCCCCCCC[N+](C)(C)C [euspeclibcmpd902],4.92 (active)
15,NCC1(CC(=O)O)CCCCC1 [euspeclibcmpd872],-0.0794 (inactive)
16,CN(C(=O)Oc1cccc2cccnc12)c1ccccc1,5.69 (active)
17,COc1cc(OC)c2c(c1)O[C@H](c1ccc(OC)c(OC)c1)[C@@H](O)C2 [euspeclibcmpd1381],-0.52 (inactive)
18,COc1cc2c(cc1-c1cc3cc4ccoc4cc3oc1=O)OCO2 [euspeclibcmpd1721],0.147 (inactive)
19,C[C@]12CCC3C(CC[C@H]4CC(=O)CC[C@]34C)C1CCC2=O (some centres not stated) [euspeclibcmpd1450],-0.253 (inactive)
20,N#CC(O[C@@H]1O[C@H](CO[C@@H]2O[C@H](CO)[C@@H](O)[C@H](O)[C@H]2O)[C@@H](O)[C@H](O)[C@H]1O)c1ccccc1 (some centres not stated) [euspeclibcmpd1342],-0.305 (inactive)
21,O=C(N/N=C/c1ccc([N+](=O)[O-])o1)c1cc([N+](=O)[O-])cc([N+](=O)[O-])c1O [euspeclibcmpd462],3.58 (active)
22,COc1ccc2c(c1)[nH]c1c(C)nccc12 [euspeclibcmpd1501],1.98 (active)
23,Cc1nccc2c1[nH]c1ccccc12 [euspeclibcmpd1462],-0.275 (inactive)
24,CNc1ccc(C(=O)CC(O)CCC(C)C2OC(=O)CC(O)CC(=O)CC(O)CC(O)CC(O)CC(O)CC3(O)CC(O)C(C(=O)OC)C(CC(OC4OC(C)C(O)C(N)C4O)C=CC=CC=CC=CC=CC=CC=CC2C)O3)cc1 (configuration not stated) [euspeclibcmpd1836],0.559 (inactive)

row,Compound,Srxn1-GFP intensity median modified Z-score
1,NC1C[C@H]1c1ccccc1 (some centres not stated) [euspeclibcmpd300],1.01 (inactive)
2,CCOC(=O)CC(SP(=S)(OC)OC)C(=O)OCC (configuration not stated) [euspeclibcmpd992],0.167 (inactive)
3,OC[C@@H]1CCCN2CCCC[C@H]12 [euspeclibcmpd1729],-0.476 (inactive)
4,CCN1C[C@@]2(COC)C3[C@@H](OC)[C@H]4[C@@H]1[C@]3(C(OC)C[C@H]2O)C1C[C@@]2(O)[C@H](OC(=O)c3ccccc3)C1[C@]4(OC(C)=O)[C@@H](O)[C@@H]2OC (some centres not stated) [euspeclibcmpd686],0.0544 (inactive)
5,COP(=O)(OC)OC=C(Cl)Cl [euspeclibcmpd1300],1.08 (inactive)
6,CN(C)C(=S)SSC(=S)N(C)C [euspeclibcmpd571],1.95 (inactive)
7,N#CC(=Cc1cccc(O)c1)C(=O)O [euspeclibcmpd2014],0.195 (inactive)
8,Oc1cc(Cl)ccc1Oc1ccc(Cl)cc1Cl [euspeclibcmpd800],3.85 (active)
9,CC(Oc1ccc(Cl)cc1Cl)C(=O)O (configuration not stated) [euspeclibcmpd2066],0.00229 (inactive)
10,Oc1ccc(Cl)cc1 [euspeclibcmpd227],-0.0545 (inactive)
11,CCOc1cc(C=O)ccc1O [euspeclibcmpd2137],0.0734 (inactive)
12,CNc1ccccc1C(=O)O [euspeclibcmpd1568],-0.451 (inactive)
13,CCC(C)C(=O)O[C@@H]1C[C@@]2(C)[C@H](c3ccoc3)OC(=O)CC23OC2(C)O[C@]14[C@]1(C)[C@@H](CC(=O)OC)C5(C)CC1(O)[C@](O)(C5OC(=O)C1(C)OC1C)[C@@H](OC(C)=O)[C@]34O2 (some centres not stated) [euspeclibcmpd1590],1.25 (inactive)
14,N=C(N)NOCCC(N)C(=O)O (configuration not stated) [euspeclibcmpd2161],-0.447 (inactive)
15,C#C[C@]1(O)CC[C@H]2[C@@H]3CC=C4CC(=O)CCC4C3CC[C@@]21CC (some centres not stated) [euspeclibcmpd2176],0.145 (inactive)
16,NCCCc1c[nH]c2ccccc12,1.08 (inactive)
17,CC1=C2C3OC(=O)C(C)[C@@H]3CC[C@@]2(C)C=CC1=O (some centres not stated) [euspeclibcmpd1347],0.307 (inactive)
18,CC=C(C)C(=O)O[C@H]1C[C@@H](OC(C)=O)[C@@]2(C(=O)OC)CO[C@@H]3C2[C@]12CO[C@](O)(C(=O)OC)[C@H]2[C@](C)([C@]12O[C@@]1(C)[C@H]1C[C@@H]2OC2OC=C[C@@]21O)[C@@H]3O (some centres not stated) [euspeclibcmpd1486],2.24 (active)
19,C#C[C@]1(O)CCC2C3CC=C4CC(=O)CCC4C3CC[C@@]21CC (some centres not stated) [euspeclibcmpd2251],-0.375 (inactive)
20,O=c1n(Cl)c(=O)n(Cl)c(=O)n1Cl [euspeclibcmpd935],-0.815 (inactive)
21,c1ccc(/N=N\c2ccccc2)cc1 [euspeclibcmpd1762],0.733 (inactive)
22,C[C@]12CCC(=O)CC1=CCC1C2CC[C@@]2(C)C1CC[C@@H]2O (some centres not stated) [euspeclibcmpd2134],-0.455 (inactive)
23,C[C@]12CCC3c4ccc(OC(=O)N(CCCl)CCCl)cc4CCC3C1CC[C@@H]2O (some centres not stated) [euspeclibcmpd984],2.13 (active)
